We go through 99 compounds from PubChem BioAssay AID778 (Sanford-Burnham Center for Chemical Genomics, 2007).

The whole screen tested about 96,000 compounds, of which about 20,000 (21%) were called active. Only a sample is shown. A number with no mark means an inactive call.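 The calls were made as follows: active = CYP2C19 inhibition above a set limit at 5 µM in the primary screen (cut at about 50% in these data); inactive = the rest.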

Sequence of Cytochrome P450 2C19 (Homo sapiens) (P33261 whole entry, looked up): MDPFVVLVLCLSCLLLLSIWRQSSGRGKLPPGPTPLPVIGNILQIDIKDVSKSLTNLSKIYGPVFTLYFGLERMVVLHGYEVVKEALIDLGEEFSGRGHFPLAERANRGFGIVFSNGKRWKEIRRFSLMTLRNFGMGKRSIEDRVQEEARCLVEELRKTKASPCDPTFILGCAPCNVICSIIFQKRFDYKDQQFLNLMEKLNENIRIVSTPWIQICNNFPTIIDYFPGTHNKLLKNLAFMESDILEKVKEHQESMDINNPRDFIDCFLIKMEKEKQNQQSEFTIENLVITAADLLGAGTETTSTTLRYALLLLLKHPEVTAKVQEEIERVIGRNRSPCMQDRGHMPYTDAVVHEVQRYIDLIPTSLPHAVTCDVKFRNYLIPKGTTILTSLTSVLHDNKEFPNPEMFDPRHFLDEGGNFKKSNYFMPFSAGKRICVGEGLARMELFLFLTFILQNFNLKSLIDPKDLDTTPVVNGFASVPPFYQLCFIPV

This assay has as its target Cytochrome P450 2C19 (Homo sapiens) (UniProt P33261). The assay is described as follows: blockers of cytochrome P450 2C19 activity – biochemical, luminescence, ADME assay, primary screen (AID 778).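 Also: plate controls were negative control wells for no effect and 2.5 mM tranylcypromine positive control for full effect.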 The following applies: CYP2C19 Supersomes, luciferin-H EGE luminescence, 30 min; at 5 µM; stronger effect = higher value.
With `CCC(c1nnnn1C1CCCC1)N(Cc1cccs1)Cc1cc2cccc(C)c2[nH]c1=O` (centres undefined), the inhibition is 45.9%.

As to `CCCCNC(=O)CCNC(=O)c1ccc(C(C)(C)C)cc1`, the inhibition is 31.5%. To `CCOC(=O)c1sc(NC(=O)CCN2CCOCC2)c(C(=O)OCC)c1C` belongs 35.2%; to `CC(C)NS(=O)(=O)c1ccc(NC(=O)C2CCCCC2)cc1`, 13.3%; to `Cc1ccc(NC(=O)N2CCC(C(=O)NCc3ccc(F)cc3)CC2)cc1`, 4.7%. Turning to `Cc1nn(-c2ccccc2)c(C)c1C(=O)OCC(=O)NC(=O)NC1CCCCC1`, the inhibition was 28.3%. To `CCNS(=O)(=O)c1ccc(NC(=O)Nc2cccc(OC)c2)cc1` belongs 25.1%. Under `Cc1ccc2oc(=O)c3cnn(CC(=O)N4CCN(c5ccccn5)CC4)c3c2c1` stands 10.9%; under `CC(=O)Nc1ccccc1OC(=O)N1CCOCC1`, 0.3%.

Consider `CCOc1cccc(C(=O)Nc2cnn(Cc3ccccc3)c2)c1`, for which the inhibition was 8.6%.

Regarding `CCc1ccc(-c2nnn(Cc3nn[nH]n3)n2)cc1`, the inhibition was 14.2%. Under `N/C(=N\OC(=O)CCC1CCCCC1)c1ccccn1` stands 5.1%; under `CCOC(=O)c1c(NC(=S)Nc2ccccc2)sc2c1CCN(C)C2`, 26.5%; under `COc1ccc(S(=O)(=O)Nc2ccc3oc(C)c(C(C)=O)c3c2)cc1`, 67.4% (active). Under `CSCCC(Nc1nc2ccccc2s1)C(=O)O` (centres undefined) stands 12.6%. To `Brc1ccc(C2=CC(c3ccco3)n3ncnc3N2)cc1` (centres undefined) belongs 33%. With `COc1ccc(/C(O)=C2/C(=O)C(=O)N(c3nc(C)c(C)s3)C2c2ccco2)cc1` (centres undefined), the inhibition was 58.8% (active). In the case of `Cc1cc2cc(CNC(=O)c3cccs3)ccc2[nH]1`, the inhibition was 86.8% (active). Under `CCn1c(/C=C/c2ccc([N+](=O)[O-])o2)nc2ccccc2c1=O` stands -3.3%; under `O=S(=O)(/N=C(/Nc1ccccn1)c1ccccc1)c1ccc(Cl)cc1`, 40.3%. `O=C(NC(c1ccccc1)c1ccccc1)N1CCN(CCO)CC1`: the inhibition is 3.6%. To `CS(=O)(=O)N(Cc1ccc(Cl)cc1)c1ccc(C(=O)NCCSCc2ccco2)cc1` belongs -3.9%; to `CC(=O)Nc1ccc(N2C(=O)CCC2=O)cc1C`, 9.8%. Take `Cc1ccc(Nc2nc(C)cc(C)c2C(N)=O)cc1`: the inhibition is 7.6%. To `CCCNC(=O)c1ccccc1NC(=O)CSCc1ccc(OC)cc1` belongs 45.7%; to `COc1cc(SC)ccc1C(=O)NCCOc1ccccc1Cl`, 94.9% (active). To `CCOC(=O)C1CCCN(C(=O)c2ccc(CS(=O)(=O)c3ccc(Br)cc3)o2)C1` (centres undefined) belongs 34.7%. Under `OC(COc1ccccc1)Cn1cc(Br)cn1` (centres undefined) stands 54.1% (active); under `CCCC(C(=O)n1nc(C)cc1C)C(NS(=O)(=O)c1ccc(C)cc1)c1ccccc1` (centres undefined), 43.5%. Take `COc1ccc(OCCCC(=O)Oc2ccc(OC)cc2)cc1`: the inhibition is 6.3%.

Regarding `N#Cc1nc(Cc2ccccc2)oc1NCCc1ccccc1`, the inhibition is 64.7% (active). On to `COCCN(C(=O)c1ccco1)c1nnc(-c2ccc(OC)cc2)s1`, for which the inhibition is 24%. To `CC(C)NS(=O)(=O)c1ccc(OCC(=O)Nc2ccc3c(c2)OCCO3)cc1` belongs 28.9%; to `COc1cc(C2C3C(=O)N(c4ccccc4)C(=O)C3ON2c2ccccc2)ccc1O` (centres undefined), 58.5% (active). To `COc1ccc(NC(=O)ON=C2c3ccccc3-c3ccccc32)cc1` belongs 11.6%.

`O=C(COc1ccc2oc3c(c2c1)CCCC3)Nc1ccccn1`: the inhibition is 21.2%. To `Cc1cc(C)c(S(=O)(=O)c2ccccc2)c(OC(=O)c2c(F)cccc2Cl)n1` belongs 12.4%. To `CC1(C)CC(=O)NC=C(c2ccccc2)C1` belongs 23.8%; to `COc1ccc(-n2nc3c(c2NC(=O)Cc2cccc(C)c2)CS(=O)C3)cc1` (centres undefined), 76.9% (active). To `c1ccc(-c2[nH]ncc2-c2nc3ccccc3[nH]2)cc1` belongs 31.2%. On to `O=c1c2ccccc2c(-c2ccc(Br)cc2)nn1Cc1ccccc1`, for which the inhibition was 33%. Under `C=CCn1c(SCn2nnc3ccccc3c2=O)nnc1-c1ccc(Cl)cc1` stands 87.2% (active); under `COc1ccccc1-c1nc(C(F)(F)F)c(OC)o1`, -4.3%. Under `CSc1ccc(Cl)c(C(=O)OCC(=O)N2CC(C)OC(C)C2)c1` (centres undefined) stands 12.4%; under `CCCc1nc(-c2ccccc2O)n(-c2ccccc2)n1`, 34%. Consider `Clc1ccc(CSc2nnc(/C=C/c3ccccc3)o2)c(Cl)c1`, for which the inhibition was 1.6%. Consider `COc1ccc2c(c1)CCc1c(C(=O)N3CCc4ccccc4C3)noc1-2`, for which the inhibition was 74.1% (active). Under `CCCCCN1CC(O)=C(c2ccccc2)C1=N` stands -0.3%; under `COc1cc2[nH]c(=S)n(CCN3CCCCC3C)c(=O)c2cc1OC` (centres undefined), -5.5%; under `COc1ccc(CCN(C(=O)COc2ccccc2)c2nc(-c3ccccc3)cs2)cc1OC`, 35.3%. To `O=C(O)C1OC(C(=O)O)C2C1C(F)(F)C2(F)F` (centres undefined) belongs -0.7%; to `CCOC(=O)N1CCN(C(=O)c2ccc(S(=O)(=O)c3ccc(C)cc3)c(NC(C)=O)c2)CC1`, 5.6%; to `COc1ccc(NC(=O)CCNC(=O)Cn2ccc3ccccc3c2=O)c(OC)c1`, -2.7%. Under `CC1CCc2c(sc(NC(=O)c3ccc(Cn4cc(Br)cn4)o3)c2C(N)=O)C1` (centres undefined) stands 28.9%. For the compound `Fc1cnc(N2CCOCC2)nc1NCc1ccccc1`, the inhibition is 46.1%. To `OCCN(Cc1ccccc1)Cc1ccc(Cl)cc1` belongs 100% (active). Turning to `O=C(Nc1cccc(Cl)c1)OCc1ccccn1`, the inhibition was 27.1%. As to `COC(=O)C1=C(C)N(C)C(C)=C(C(=O)OC)C1c1cccc(Br)c1`, the inhibition was 79.2% (active). `CCCC1CC(C)(C(=O)Cn2[nH]c(=O)ccc2=O)OC1=O` (centres undefined): the inhibition is 0.3%. Under `CCCCNc1ccc(C(=O)Nc2cccc(C)n2)cc1[N+](=O)[O-]` stands -3%. To `COC(=O)c1ccc(C(=O)OC)c(NC(=S)N2CCCCC2)c1` belongs 16.7%. To `CN(C)S(=O)(=O)c1ccc(Oc2ccc(S(=O)(=O)N(C)C)cc2)cc1` belongs 19.7%. `CCOC(=O)CSc1nnc(-c2ccco2)n1C`: the inhibition is -5.6%. To `Cc1ccc(Cn2nnc3c(=O)n(CC(=O)N4CCCCC4)cnc32)cc1` belongs 34%; to `COc1ccc(N2C(=O)CN=C2Nc2cccc(C)c2C)cc1OC`, 17.1%; to `Cn1nnnc1SCc1cc(=O)[nH]c2ccccc12`, 2.9%. Take `CC(C)n1c(C(O)c2ccccc2)nc2ccccc21` (centres undefined): the inhibition was 67.7% (active). Take `COc1ccc(-n2c(SC)nc(O)cc2=O)cc1`: the inhibition is 5.6%.

In the case of `CCCc1nc2sc3c(c2c(=O)n1NC(=O)CCCl)CCCC3`, the inhibition is 88.5% (active). Under `O=S(=O)(c1cccc(-c2nnc(SC(F)F)n2-c2ccccc2)c1)N1CCCCC1` stands 41.6%; under `COc1ccc(N2C(=O)C3CCCN3C2c2cc(OC)c(OC)cc2OC)cc1` (centres undefined), -12.2%; under `COc1ccc(C(=O)Nc2ccc(CN3CCOCC3)cc2)cc1`, 16.2%. To `CC1(C)NC(=O)N(CCCCSc2ccc(Cl)cc2)C1=O` belongs 87.5% (active); to `CCCCN(C)C(=O)C1CCN(Cc2ccccn2)CC1`, -6.2%.

Take `Cn1c(SCC(=O)OC2CCCCC2)nnc1-c1ccc(S(=O)(=O)N2CCCC2)cc1`: the inhibition is 5.7%. To `Cc1no[n+]([O-])c1COc1ccccc1/C=C1\NC(=S)NC1=O` belongs 20.6%. Under `O=C(CN1CCN(c2ncc(C(F)(F)F)cc2Cl)CC1)Nc1ccc2c(c1)OCO2` stands 22%. Regarding `c1ccc2c(NCC3CCCO3)nc(-c3ccncc3)nc2c1` (centres undefined), the inhibition is 94.5% (active). Under `c1ccc(-n2ncc3c2ncn2c(C4CCCCC4)nnc32)cc1` stands -4.4%.

`CCc1nc2oc3ccccc3c(=O)c2c(=O)n1Cc1ccc(OC)cc1`: the inhibition was -0.6%.

On to `CCOCCOC(=O)C1=C(C)N(C)C(=O)NC1c1ccccc1F` (centres undefined), for which the inhibition was 47.5%. Under `CCS(=O)(=O)Nc1ccc(C2=NN(S(=O)(=O)c3ccc(F)cc3)C(c3ccco3)C2)cc1` (centres undefined) stands 82.8% (active); under `Clc1ccc(-c2nnc(-c3ccccc3)nc2N2CCSCC2)cc1`, 72% (active); under `CCOc1ccccc1N=C1NC(=O)CS1`, -12.1%. As for `O=C(Nc1c(Cl)cccc1Cl)C1CCC1`, the inhibition was -0.2%. `CCCN1CCN(CCCNC(=O)CN2C(=O)COc3ccccc32)CC1`: the inhibition was -16.5%. Under `O=C(Nc1ccn(Cc2ccccc2F)n1)c1ccc(COc2ccc(Cl)cc2Cl)o1` stands 57.8% (active); under `Cc1nc(SCC(=O)N2CC(=O)Nc3ccccc32)c2c(C)c(C)sc2n1`, 49.9%; under `Cc1nn(Cc2ccc(F)cc2)c(C)c1NC(=O)c1noc2c1CCc1ccccc1-2`, 1%. To `CCOC(=O)C1CCCN(Cc2nc(N)nc(Nc3ccc(C)cc3)n2)C1` (centres undefined) belongs 6.3%.

`CNC(=O)CSc1nnnn1-c1ccc(C)cc1C`: the inhibition was 49.1%.

As for `O=C(Cn1nnc(-c2ccc(CN3CCOCC3)cc2)n1)NC1CCCCC1`, the inhibition is 9%. On to `CC(C)Cc1oc(C(=O)O)cc1CN`, for which the inhibition is 4.2%. Under `CCCCn1c(=S)[nH]c2ncccc2c1=O` stands 10.8%; under `C=CCn1c(CC(=O)Nc2cccc(OC)c2)nnc1SCC(=O)NC1CCCCC1`, -6%; under `CCCCOC(=O)Cn1c(=N)n(CCN(CC)CC)c2ccccc21`, -29.6%. To `CCC(C)NC(=O)c1cc(Cl)ccc1OC` (centres undefined) belongs 22%. Under `Cc1cc2c(c(=O)n1Cc1ccco1)C(c1ccccc1)C(C#N)=C(N)O2` (centres undefined) stands 21.9%; under `O=C(c1ccccc1)N1CCN(C(=O)N2CCCCC2)CC1`, 39.7%.

As a reminder, the inhibition is the drop in the measured response relative to a control, in per cent.
